SMILES strings stand for the structures. Values joined by “and” are separate entries in the source; they are usually repeats but may differ in a detail not shown here. Identical values can stand only once. Inconclusive results are not listed. A call without a number means that no potency is given here. Unmarked numbers belong to inactive results. Active and inactive are the calls of the source. The call rests on the fitted dose curve; in most records, active means well fitted inhibition curve with a large enough effect in the repeat runs; inconclusive means weak or mixed curves; inactive means no such curve, though single readings can be large or run the other way.
Potency means the concentration at half of the fitted maximal effect.

Sequence of Cytochrome P450 3A4 (Homo sapiens) (P08684 whole entry, looked up): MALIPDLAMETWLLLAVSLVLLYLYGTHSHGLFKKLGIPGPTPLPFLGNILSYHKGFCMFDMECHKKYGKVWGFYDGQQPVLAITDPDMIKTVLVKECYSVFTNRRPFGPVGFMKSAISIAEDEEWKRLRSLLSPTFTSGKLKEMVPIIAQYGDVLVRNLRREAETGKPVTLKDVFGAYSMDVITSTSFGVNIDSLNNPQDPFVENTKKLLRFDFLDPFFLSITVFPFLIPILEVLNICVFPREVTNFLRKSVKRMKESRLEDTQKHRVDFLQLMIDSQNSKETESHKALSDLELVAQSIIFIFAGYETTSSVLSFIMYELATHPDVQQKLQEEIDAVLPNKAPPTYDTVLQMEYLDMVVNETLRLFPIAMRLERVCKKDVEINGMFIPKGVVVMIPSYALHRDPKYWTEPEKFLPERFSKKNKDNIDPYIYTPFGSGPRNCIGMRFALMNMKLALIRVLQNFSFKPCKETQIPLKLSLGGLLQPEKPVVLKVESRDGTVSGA

This test addresses Cytochrome P450 3A4 (Homo sapiens) (UniProt P08684). Nature of the test: Cytochrome P450 Family 3 Subfamily A Member 4 (CYP3A4) small molecule antagonists: luciferase reporter qHTS assay (AID 1671201). Further: nearly all actives have a fitted effect of over 50% in size. The conditions noted are these: P450-Glo CYP3A4 enzyme, luciferin luminescence, 1 h; series mostly up to 115 µM; activity change, negative = inhibition: at the top concentration. From the text: National Center for Advancing Translational Sciences [NCATS]
U.S. Environmental Protection Agency [EPA]
National Institutes of Environmental Health Sciences [NIEHS]
National Toxicology Program [NTP]
U.S. Food and Drug Administration [FDA]
Cytochrome P450 (CYP) enzymes are membrane-bound hemeproteins that play a key role in metabolism of drugs and xenobiotics. Evaluation of the effect of chemicals on CYP isozymes is useful to minimize the adverse drug reactions and toxicities in drug development process. Tox21 chemicals were tested for their effect on CYP enzyme activities by using P450-Glo (TM) screening systems (Promega Corporation, Madison, WI). These systems provide a luminescent method containing proluciferin substrates and are converted to luciferin products by CYP isozymes. The luciferin products formed are detected with a luciferin detection reagent, and the amount of light produced is proportional to CYP activity. P450-Glo (TM) CYP3A4 screening system (Catalog. No. V9910) was used to detect the compounds that interfere in CYP3A4 activity. The positive control compound used for CYP3A4 assay is ketoconazole (Sigma-Aldrich, St. Louis, MO).
Tox21 Assay Protocol Summary:
Two ul of enzyme-substrate mix was dispensed into medium binding white/solid 1536-well plates (Greiner Bio-One North America Inc., Monroe, NC) using a BioRaptr Flying Reagent Dispenser (FRD, Beckman Coulter, Brea, CA). Compounds dissolved in DMSO and positive control (ketoconazole) were transferred to the assay plates at 23 nl using a Pintool station (Wako, San Diego, CA). The assay plates were incubated at room temperature for 10 min. Then 2 ul of NADPH regeneration solution was added to each well of the assay plates using an FRD and incubated at room temperature for 1 h. The reaction was stopped by adding 4 ul of detection reagent using an FRD and after 20 min incubation at room temperature the luminescence signal was measured using a ViewLux plate reader (Perkin Elmer, Shelton, CT). Data were expressed as relative luminescence units.
As to `COc1ccc(C=O)cc1OC`, the “activity change, negative = inhibition” value is -10.7%.

In the case of `O=[N+]([O-])/N=C1\NCCN1Cc1ccc(Cl)nc1`, the Potency result was “inactive”.

As for `COP(=S)(OC)SCn1nnc2ccccc2c1=O`, the Potency was 7.81 µM (active) and 11.2 µM (active).

As for `CS(=O)(=O)NC(=O)c1cc(Oc2ccc(C(F)(F)F)cc2Cl)ccc1[N+](=O)[O-]`, the Potency result was “inactive”.

Take `COP(=O)(NC(C)=O)SC` (stereo not given): the Potency result is “inactive”.

Consider `O=[N+]([O-])c1ccc(Cl)c([N+](=O)[O-])c1`, for which the Potency result was “inactive”.

For `OC(c1ccc(Cl)cc1)(c1cncnc1)c1ccccc1Cl` (stereo not given), the Potency is 182 nM (active) and 224 nM (active).

With `CCOP(=S)(OCC)SCn1c(=O)oc2cc(Cl)ccc21`, the Potency is 241 nM (active) and 317 nM (active).

`CCCCOCC1CO1` (stereo not given): the Potency entry was “inactive”.

In the case of `C[C@]12CCC(=O)C=C1CC[C@@H]1[C@@H]2CC[C@@]2(C)[C@H]1CC[C@]2(C)O`, the Potency entry is “inactive”.

For `Clc1cccc(Cl)c1`, the Potency entry is “inactive”.

As for `CCC/C=N/O`, the Potency result was “inactive”.

With `CC(C)CON=O`, the Potency result is “inactive”.

For `CCOC(=O)c1ccccc1N`, the Potency entry is “inactive”.

Regarding `C=C(C)C#N`, the Potency entry was “inactive”.

In the case of `Cc1ccc(N=CN(C)C=Nc2ccc(C)cc2C)c(C)c1`, the Potency entry was “inactive”.

Consider `Cc1cc(Cl)ccc1N=CN(C)C`, for which the Potency result is “inactive”.

`CC1(C)Cc2cccc(O)c2O1`: the Potency result was “inactive”.

For `COP(=S)(OC)Oc1ccc(Sc2ccc(OP(=S)(OC)OC)cc2)cc1`, the “activity change, negative = inhibition” value is -25.7% [at 52.9 µM].

As to `O=C(O)CF`, the Potency result is “inactive”.

Regarding `NC(=O)CN1CCCC1=O`, the Potency entry was “inactive”.

With `ClC(Cl)=C(Cl)C(Cl)=C(Cl)Cl`, the Potency result is “inactive”.

`C=CC(=O)OCC(CC)(COC(=O)C=C)COC(=O)C=C`: the Potency is 818 nM (active) and 2.52 µM (active).

With `CCOS(=O)(=O)OCC`, the “activity change, negative = inhibition” value is 1.09%.

As for `N#CC(c1ccccc1)c1ccccc1`, the Potency result was “inactive”.

For `Oc1ccc(Cl)cc1Cc1ccccc1`, the “activity change, negative = inhibition” value is -12.7% [at 52.9 µM].

`CC(O)CN(CC(C)O)CC(C)O` (stereo not given): the Potency result was “inactive”.

For the molecule `Clc1ccc(C(Cl)(Cl)Cl)cc1`, the Potency result is “inactive”.

Turning to `CCCCCCCC[N+](C)(CCCCCCCC)CCCCCCCC`, the Potency is 1 µM (active) and 449 nM (active) and 6.33 µM (active).

For the molecule `Clc1ccccc1-c1nnc(-c2ccccc2Cl)nn1`, the Potency result is “inactive”.

`Cc1cccc(N=Nc2ccc(N(C)C)cc2)c1`: the Potency result is “inactive”.

Consider `CSc1nc(NC(C)C)nc(NC(C)C)n1`, for which the Potency entry was “inactive”.

`Brc1ccc(Br)cc1`: the Potency result is “inactive”.

As to `Nc1ccc2ccccc2c1`, the Potency is 19.3 µM (active) and 17.8 µM (active).

Take `O=S(=O)(O)C(F)(F)C(F)(F)C(F)(F)C(F)(F)C(F)(F)C(F)(F)C(F)(F)C(F)(F)F`: the Potency result was “inactive”.

Regarding `CCCCOC(=O)COC(=O)c1ccccc1C(=O)OCCCC`, the Potency is 22.3 µM (active) and 35.6 µM (active).

On to `O=NN(c1ccccc1)c1ccccc1`, for which the Potency entry is “inactive”.

Take `C[C@]12CC[C@H]3[C@@H](CCC4=CC(=O)CC[C@@H]43)[C@@H]1CC[C@@H]2O`: the “activity change, negative = inhibition” value is -11.7% [at 52.9 µM].

As for `C=CC(Cl)CCl` (stereo not given), the Potency result is “inactive”.

Turning to `ClCc1ccccn1`, the Potency result was “inactive”.

The values are drawn from PubChem BioAssay (Tox21).
